Tau fluor counter: counter-screen for tau fibril formation inhibitors. tau K18 P301L Alexa594 fluorescence, heparin fibrillization. Potency, µM (top dose mostly 57.7 µM). actives 0.93% (n = 280,000). AID 1463; note: nearly all actives have a fitted effect of over 55% in size
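Human tau K18 P301L (15 uM unlabeled, 0.24 uM Alexa 594-labeled) in 100 mM sodium acetate pH 7 with 20 uM heparin, 6 hr at 37 C. ThT 30 uM added, 1 hr ambient; Alexa 594 FP and total fluorescence read at 555/632 nm.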
Coupling enz: inhibits coupling enzyme system, counter-screen for aldolase hits; coupling enzyme system counterscreen, AmpLite Red fluorescence; activity change, negative = inhibition, % at 58.2 µM, hits read low; actives 0.67% (n = 290,000); in the data active = activity change below about -30%
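Counterscreen lacking aldolase: glyceraldehyde-3-phosphate coupling-enzyme reagent preincubated 10 min at RT with compound (at 57.5 uM final), then substrate/coupling system with AmpLite Red added; fluorescence read at 525/598 nm after 20 min RT.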
Sfp PPTase inh: inhibitors of Bacillus subtilis Sfp phosphopantetheinyl transferase; actives 3.5% (n = 310,000); Biochemical Sfp PPTase activity, qHTS; Q9F4F7; Potency, µM, hits mostly inhibitors;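 note: the enzyme is Sfp with the accession as filed and its product quenches rhodamine fluorescence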
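Fluorescence-quenching assay with 15 nM Sfp, 5 uM rhodamine-CoA and 12.5 uM BHQ-2-labelled ybbR peptide in pH 7.6 Hepes/MgCl2 buffer. Enzyme was pre-incubated with compound for 15 min at room temperature. Rate was taken from the 30-min fluorescence change (525/598 nm).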
Tau fibril FP: blocks human tau fibril formation measured by polarization; P10636; K18 P301L tau heparin fibrillization, Alexa594 FP, 6 h; Potency, µM (doses to about 57.7 µM), hits mostly inhibitors; actives 0.39% (n = 280,000); AID 1468; note: nearly all actives have a fitted effect of over 55% in size
Target sequence (P10636 561-689 P618L limits assumed): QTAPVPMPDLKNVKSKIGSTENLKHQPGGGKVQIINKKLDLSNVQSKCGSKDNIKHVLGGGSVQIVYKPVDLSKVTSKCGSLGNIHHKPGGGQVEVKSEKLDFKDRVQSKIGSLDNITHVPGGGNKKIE
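K18 P301L tau (15 uM unlabeled/0.24 uM Alexa 594-labeled, final) + compound + heparin 20 uM final; 100 mM NaOAc pH 7; 6 hr 37 C; ThT 30 uM final added, 1 hr RT; FP ex 555/em 632 nm.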
Tau ThT inhib: tau fibrillization inhibition (ThT binding); recombinant tau K18 P301L (four-repeat tau fragment), heparin-induced fibrillization, ThT fluorescence; Potency, µM (titrated, usually from 57.4 µM), actives largely listed as inhibitors; actives 2.1% (n = 270,000); note: nearly all actives have a fitted effect of over 55% in size
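Aggregation was driven by heparin (20 uM final) acting on recombinant tau […] bearing P301L in 100 mM sodium acetate pH 7; fibrils were detected with Thioflavin T.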
JMJD2E inh: inhibitors of human JMJD2E histone demethylase; B2RXH2; JMJD2E catalytic domain, FDH-coupled NADH fluorescence (FDH is formaldehyde dehydrogenase); Potency, µM (titrated, usually from 57.1 µM), hits mostly inhibitors; actives 1.6% (n = 230,000); AID 2147; active = well fitted inhibition curve with a large enough effect, not every such curve was filed as active; inconclusive = small, poorly fitted or top-dose-only effect, or another doubt; inactive = no such curve, though single readings can be large or run the other way; note: nearly all actives have a fitted effect of over 50% in size
Target sequence (B2RXH2 1-337 limits assumed): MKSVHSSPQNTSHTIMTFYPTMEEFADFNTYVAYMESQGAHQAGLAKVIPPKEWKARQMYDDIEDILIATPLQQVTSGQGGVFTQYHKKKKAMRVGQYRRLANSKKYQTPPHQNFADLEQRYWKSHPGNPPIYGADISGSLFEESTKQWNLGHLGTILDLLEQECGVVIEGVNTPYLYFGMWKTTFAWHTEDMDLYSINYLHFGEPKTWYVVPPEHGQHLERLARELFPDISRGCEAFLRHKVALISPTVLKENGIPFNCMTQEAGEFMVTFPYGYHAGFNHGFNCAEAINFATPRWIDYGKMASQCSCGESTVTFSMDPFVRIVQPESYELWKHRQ
Large screens that a line does not name were inactive; [ ] = dose if it differs, or a comment. A selection: hits, their analogues and other compounds. The true share with any hit is near 5.3%. Unless noted, calls come from the whole dose curve; as a rule, active = well fitted curve in the direction sought with a large enough effect; inconclusive = small, poorly fitted or top-dose-only effect, or another doubt; inactive = no such curve, though single readings can be large; an effect the other way counts as inactive or inconclusive.

CCOc1ccc(CCNC(=O)c2cccc(-n3c(C)nc4cccnc43)c2C)cc1	none (no result: Coupling enz, Sfp PPTase inh, JMJD2E inh)
CC1(C)CC(=O)C2=C(C1)N(Cc1ccco1)C(=O)C2(NC(=O)C1CCCCC1)C(F)(F)F (stereo not given)	Sfp PPTase inh 25µM
FC(F)(F)c1cccc(NC(=S)NNC(=S)Nc2cccc(C(F)(F)F)c2)c1	Tau fluor counter 10µM[quencher], Sfp PPTase inh 25.1µM, Tau fibril FP inconclusive, Tau ThT inhib 28.2µM
O=S(=O)(O)c1ccc(N=Nc2ccccc2)cc1	none
CS(=O)(=O)Nc1cccc(C2=NN(S(=O)(=O)c3ccccc3)C(c3ccco3)C2)c1 (stereo not given)	Sfp PPTase inh 56µM
CCCCC(CC)CCC(CC(C)C)OS(=O)(=O)O (stereo not given)	none (no result: Tau fluor counter, Coupling enz, Tau fibril FP, Tau ThT inhib, JMJD2E inh)
O=C(O)COc1ccccc1/C=N/Nc1ccc(S(=O)(=O)Nc2ccc(Cl)cc2)cc1[N+](=O)[O-]	Tau fluor counter inconclusive, Tau fibril FP inconclusive, Tau ThT inhib 14µM
CCOc1cccc(C(=O)NC(=S)Nc2ccc(Cl)cc2C(=O)O)c1	Sfp PPTase inh 44.7µM, JMJD2E inh inconclusive
Cc1nc(NC2CCCCC2)c2nc(-c3ccccc3)n(CCCN3CCCCC3C)c2n1 (stereo not given)	JMJD2E inh inconclusive
O=[N+]([O-])c1cc(C(F)(F)F)ccc1N1CCN(CCO)CC1	none
COc1ccccc1NS(=O)(=O)c1cc(NC(=O)C(C)C)ccc1N1CCCCC1	Sfp PPTase inh 40µM
Cc1c(NC(=S)N/C(=N/S(=O)(=O)c2ccc(Cl)cc2)c2ccccc2)c(=O)n(-c2ccccc2)n1C	Sfp PPTase inh 35µM
Cc1nn(-c2ccccc2)c(N)c1N=O	none
Cc1occc1C(=O)NCc1ccccc1	none (no result: Coupling enz)
COc1ccc(N(C(=O)CSCC(=O)Nc2cc(C)on2)C(C(=O)NC2CCCCC2)c2ccc(O)c(O)c2)cc1 (stereo not given)	JMJD2E inh 11.2µM
O=C1NC2(CCCCC2)NN1c1ccccc1	none
O=c1c(-c2ccc(O)cc2)coc2cc(O[C@@H]3O[C@H](CO)[C@@H](O)[C@H](O)[C@H]3O)cc(O)c12	none (no result: Tau fluor counter, Tau fibril FP, Tau ThT inhib, JMJD2E inh)
N#Cc1c(-c2ccccc2)cc(-c2cccs2)nc1SCC(=O)O	Sfp PPTase inh 56µM (no result: Tau fluor counter, Tau fibril FP, Tau ThT inhib, JMJD2E inh)
Cc1ccc(N=Nc2ccc(O)c(P(=O)(c3ccccc3)c3ccccc3)c2)cc1	Tau ThT inhib inconclusive, JMJD2E inh inconclusive
CCOc1ccccc1CNC(=O)Cn1cc2c(n1)-c1c(oc(C(=O)N3CCCC3)c1C)CC2	none (no result: Coupling enz, Sfp PPTase inh, JMJD2E inh)
CN(C)CCN1CCc2ccccc21	Coupling enz -43, Tau ThT inhib inconclusive, JMJD2E inh inconclusive
COc1cc(/C=C2\SC(=S)NC2=O)ccc1OS(=O)(=O)c1ccccc1	Tau fluor counter inconclusive, Sfp PPTase inh 50.1µM, Tau ThT inhib 15.8µM
CCC(=O)OC1(C)C(=O)C2=COC(c3ccc(OC)cc3)=CC2=C(Br)C1=O (stereo not given)	Tau ThT inhib 15.8µM
COc1ccc(-c2nc3c(c4c2C[C@H](c2ccccc2)OC4)CN(S(=O)(=O)c2ccc(C#N)cc2)CC3)c(C)c1	none
CCOC(=O)c1c(-n2cnnn2)sc2c1CCCC2	JMJD2E inh inconclusive
CC1=NN(c2ccccc2)C(=O)/C1=C/N(C)C	JMJD2E inh inconclusive
O=C(CCN1CCCC1Cc1ccccc1)c1ccc2c(c1)OCCO2 (stereo not given)	Sfp PPTase inh 50.1µM, Tau fibril FP inconclusive
Cc1ccc2cc(C3C(C#N)=C(N)Oc4c3ccc3cccnc43)c(=O)[nH]c2c1 (stereo not given)	Coupling enz -39, Sfp PPTase inh 10µM, Tau fibril FP inconclusive, Tau ThT inhib inconclusive, JMJD2E inh inconclusive
CCOc1ccc(/C=C2\SC(=S)NC2=O)cc1OC	Tau ThT inhib inconclusive
Cc1c(NC(=S)N/N=C/c2ccc([N+](=O)[O-])cc2O)c(=O)n(-c2ccccc2)n1C	Tau fluor counter inconclusive, JMJD2E inh 10µM (no result: Tau ThT inhib)
CC1=NN(c2ccc(C(=O)OC(C)C)cc2)C(=O)/C1=C\C=C\c1ccco1	Sfp PPTase inh inconclusive
Cc1ccc(S(=O)(=O)/N=C2\C(=O)c3ccccc3C([O-])=C2n2cc[n+](CCC(C)C)c2)cc1	Coupling enz -52, Tau ThT inhib inconclusive
C=CCNC(=O)c1ccccc1NC(=O)c1ccccc1SC	Sfp PPTase inh 20µM
Cc1ccc(NC(=O)CN(C)C2CCCCC2)cc1Br	Sfp PPTase inh 56µM
Cc1ccc(NC(=S)N/N=C2\CCCCC2C)cc1 (stereo not given)	Tau ThT inhib inconclusive
CC(C)=CC[C@@H](O)C1=CC(=O)c2c(O)ccc(O)c2C1=O	Tau fluor counter inconclusive, Sfp PPTase inh 50µM, Tau fibril FP 13µM, Tau ThT inhib 4.5µM (no result: Coupling enz, JMJD2E inh)
COCCNC(=O)c1ccccc1NC(=O)c1ccccc1SC	Sfp PPTase inh 56µM
Cn1c(=O)c(-c2cccc(Cl)c2)nc2cncnc21	none (no result: Tau fluor counter, Tau fibril FP, Tau ThT inhib, JMJD2E inh)
CCOc1ccc(NC(=S)NN(C)C(=S)Nc2ccc(OCC)cc2)cc1	Tau fluor counter 17.8µM[quencher], Tau ThT inhib inconclusive
CCOC(=O)CSc1c(-c2ccc(Cl)cc2)[nH]c2ccccc12	Tau fluor counter 11µM[quencher], Tau fibril FP inconclusive
C=CC1=C(C(=O)O)N2C(=O)C(NC(=O)Cc3ccccc3)C2SC1 (stereo not given)	Coupling enz -42, Sfp PPTase inh inconclusive, Tau fibril FP inconclusive, Tau ThT inhib inconclusive
